Reference: PubChem BioAssay (Tox21)
A number with no mark means an inactive call. Entries that show only a call come without a potency. Active and inactive are the calls of the source. Unless noted, calls follow the shape of the dose curve; as a rule, active = well fitted curve in the direction sought with a large enough effect in the repeat runs; inconclusive = weak or mixed curves; inactive = no such curve, though single readings can be large; an effect the other way counts as inactive or inconclusive. Positions of bridges follow the written chain, without caps; N, C: chain ends. Non-standard residues stand in square brackets, D forms with d. Residues, ends and D or L forms follow the SMILES beside them. ξ: configuration not given here. *: point of attachment. d(aThr) = C[C@@H](O)[C@@H](N)C(=O)O; ξThr(3R) = C[C@@H](O)C(N)C(=O)O; X3 = CC[C@@H](C)CCCCC(=O)*; dDab = NCC[C@@H](N)C(=O)O

Assays:
[1] = qHTS assay to identify small molecule antagonists of the thyroid receptor (TR) signaling pathway - cell viability counter screen (AID 743064); also: nearly all actives have a fitted effect of over 50% in size; also: potency is read from the fitted curve at half-maximal effect
In short: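 In-well cytotoxicity read by CellTiter-Fluor (30 min, 37 C) following 23.5 h exposure of GH3 cells bearing a TRE-luciferase sensor. Compounds were added alongside 1 nM (final) T3 to drive TR transactivation.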

[2] = molecular target: Estrogen receptor (Homo sapiens) (UniProt P03372); assay: qHTS assay to identify small molecule antagonists of the estrogen receptor alpha (ER-alpha) signaling pathway (AID 743069; active = well fitted curve in the direction sought with a large enough effect in the signal ratio in the repeat runs, not every such curve was filed as active; inconclusive = weak or mixed curves, or effect the other way; inactive = no such curve, though single readings can be large or run the other way; the % refers to the signal ratio; also: potency is read from the fitted curve at half-maximal effect)
In short: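 Compound effects are measured against 17beta-estradiol stimulation in HEK293 cells with a UAS-controlled beta-lactamase reporter for ER-alpha. Exposure lasts 18 hr at 37C; LiveBLAzer B/G FRET substrate follows for 2 hr at room temperature.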

[3] = qHTS assay to identify small molecule antagonists of the estrogen receptor alpha (ER-alpha) signaling pathway - cell viability counter screen (AID 743074; calls by dose curve;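 also: HEK293 cells carrying ER-alpha-UAS-bla reporter stimulated with 17beta-estradiol; nearly all actives have a fitted effect of over 45% in size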; also: potency is read from the fitted curve at half-maximal effect)
[4] = molecular target: Estrogen receptor (Homo sapiens) (UniProt P03372); assay: qHTS assay to identify small molecule agonists of the estrogen receptor alpha (ER-alpha) signaling pathway (AID 743075; calls by dose curve; also: potency is read from the fitted curve at half-maximal effect)
[5] = molecular target: Estrogen receptor (Homo sapiens) (UniProt P03372); assay: qHTS assay to identify small molecule agonists of the estrogen receptor alpha (ER-alpha) signaling pathway using the BG1 cell line (AID 743079); settings: BG1Luc4E2 cells, ERE-luciferase agonist, 22 h; activation: at 70.3 µM (top of the series); also: nearly all actives have a fitted effect of over 20% in size; also: potency is read from the fitted curve at half-maximal effect
[6] = qHTS assay to identify small molecule antagonists of the estrogen receptor alpha (ER-alpha) signaling pathway using the BG1 cell line (AID 743080; calls by dose curve;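 also: BG1 cells stimulated with 17beta-estradiol alongside compound; nearly all actives have a fitted effect of over 25% in size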; also: potency is read from the fitted curve at half-maximal effect)
In short: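 Quantitative HTS on the Tox21 10K library: BG1 cells with endogenous ER-alpha and ERE-luciferase reporter, 17beta-estradiol stimulation, 21.5 h compound exposure, luminescence endpoint with parallel fluorescence cytotoxicity counter-read.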

[7] = qHTS assay to identify small molecule antagonists of the estrogen receptor alpha (ER-alpha) signaling pathway using the BG1 cell line - cell viability counter screen (AID 743081);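 also: compound given together with 17beta-estradiol as the ER stimulus; nearly all actives have a fitted effect of over 45% in size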
[8] = molecular target: Aromatase (Homo sapiens) (UniProt P11511); assay: qHTS assay to identify aromatase inhibitors (AID 743083); also: nearly all actives have a fitted effect of over 55% in size; also: potency is read from the fitted curve at half-maximal effect
[9] = qHTS assay to identify aromatase inhibitors - cell viability counter screen (AID 743084);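 also: cells stimulated with testosterone during compound exposure; nearly all actives have a fitted effect of over 55% in size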; also: potency is read from the fitted curve at half-maximal effect
[10] = molecular target: Aryl hydrocarbon receptor (Homo sapiens) (UniProt P35869); assay: qHTS assay to identify small molecule that activate the aryl hydrocarbon receptor (AhR) signaling pathway (AID 743085); also: nearly all actives have a fitted effect of over 15% in size; also: potency is read from the fitted curve at half-maximal effect;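 as to activation: HG2L7.5c1 human HepG2 liver cells with stably integrated DRE-driven firefly reporter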
In short: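 Luminescence (ONE-Glo) from a dioxin-responsive-element luciferase reporter in HG2L7.5c1 HepG2 cells after 24 hr compound exposure at 37C; viability measured by CellTiter-Fluor fluorescence beforehand.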

[11] = qHTS assay to identify small molecule that activate the aryl hydrocarbon receptor (AhR) signaling pathway - cell viability counter screen (AID 743086); also: nearly all actives have a fitted effect of over 45% in size; also: potency is read from the fitted curve at half-maximal effect
In short: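 Cytotoxicity counter screen: CellTiter-Fluor signal (30 min, 37 C) in 4000 HepG2 cells/well carrying the DRE-luciferase reporter, following 24 h compound exposure at 37 C.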

[12] = molecular target: Peroxisome proliferator-activated receptor gamma (Homo sapiens) (UniProt P37231); assay: qHTS assay to identify small molecule agonists of the peroxisome proliferator-activated receptor gamma (PPARg) signaling pathway (AID 743094; active = well fitted activation curve with a large enough effect in the signal ratio in the repeat runs, not every such curve was filed as active; inconclusive = weak or mixed curves, or effect the other way; inactive = no such curve, though single readings can be large or run the other way; the % refers to the signal ratio)
In short: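 Quantitative HTS agonist mode: stable HEK293H line with UAS-beta-lactamase reporter under PPARg control, 17 h compound exposure at 37C, fluorescence after 1 h FRET substrate loading at room temperature.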

[13] = qHTS assay to identify small molecule phospholipidosis (PLD) inducers (AID 1259344; active = well fitted curve in the direction sought with a large enough effect; inconclusive = small, poorly fitted or top-dose-only effect, or another doubt; inactive = no such curve, though single readings can be large; an effect the other way counts as inactive or inconclusive)
In short: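 Fluorescent phospholipid staining (LipidTOX Red) measured by automated microscopy in fixed HepG2 cells after 24 h treatment; nuclei counterstained with Hoechst 33342; amiodarone as reference inducer.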

[14] = molecular target: Nuclear receptor subfamily 1 group I member 2 (Rattus norvegicus) (UniProt Q9R1A7); assay: Rat pregnane X receptor (rPXR) activation by small molecules, qHTS assay (AID 1346983); settings: rPXR luciferase reporter cells, One-Glo luminescence, 24 h; max activation: hits give high values; also: nearly all actives have a fitted effect of over 20% in size; also: potency is read from the fitted curve at half-maximal effect
In short: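 Luminescent readout (One-Glo luciferase, 30 min room temperature) followed 24 hr compound treatment at 37 C of rPXR cells plated 2,000 per well and preincubated 5hr; qHTS format with compounds delivered in DMSO.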

[15] = molecular target: Nuclear receptor subfamily 1 group I member 2 (Homo sapiens) (UniProt O75469); assay: CYP3A4 induction through human pregnane X receptor (PXR) by small molecules, qHTS assay (AID 1346984); also: nearly all actives have a fitted effect of over 40% in size; also: potency is read from the fitted curve at half-maximal effect
In short: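 Steps: seed DPX-2 cells, 5 hr at 37C; pin-transfer compounds; 24 hr at 37C; add Luciferin-IPA (3uM final), 3 hr at 37C; add One-Glo, 30 min RT; read luminescence.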

[16] = molecular target: Nuclear receptor subfamily 1 group I member 2 (Homo sapiens) (UniProt O75469); assay: Human pregnane X receptor (PXR) activation by small molecules, qHTS assay (AID 1346985); also: nearly all actives have a fitted effect of over 40% in size; also: potency is read from the fitted curve at half-maximal effect
In short: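 DPX-2 cells (HepG2 co-transfected with a PXR response element and a CYP3A4-promoter luciferase construct) were seeded at 2,000 per well, rested 5 hr at 37C, then exposed to DMSO-dissolved compounds for 24 hr. Activation was read as luciferase luminescence.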

[17] = tested on: thyroid hormone receptor (rat, GH3 cells); assay: qHTS assay to identify small molecule agonists of the thyroid receptor (TR) signaling pathway (AID 743066; calls by dose curve; also: potency is read from the fitted curve at half-maximal effect)
[18] = qHTS assay to identify small molecule antagonists of the thyroid receptor (TR) signaling pathway (AID 743065); also: nearly all actives have a fitted effect of over 55% in size; also: potency is read from the fitted curve at half-maximal effect
In short: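 Antagonism measured as loss of luciferase signal in GH3 cells stably carrying a TRE-luciferase reporter, co-treated with compound and T3 (1 nM final) for 23.5 h at 37 C. Viability was read in the same well by CellTiter-Fluor.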

Aromatase (Homo sapiens), sequence (P11511 whole entry, looked up): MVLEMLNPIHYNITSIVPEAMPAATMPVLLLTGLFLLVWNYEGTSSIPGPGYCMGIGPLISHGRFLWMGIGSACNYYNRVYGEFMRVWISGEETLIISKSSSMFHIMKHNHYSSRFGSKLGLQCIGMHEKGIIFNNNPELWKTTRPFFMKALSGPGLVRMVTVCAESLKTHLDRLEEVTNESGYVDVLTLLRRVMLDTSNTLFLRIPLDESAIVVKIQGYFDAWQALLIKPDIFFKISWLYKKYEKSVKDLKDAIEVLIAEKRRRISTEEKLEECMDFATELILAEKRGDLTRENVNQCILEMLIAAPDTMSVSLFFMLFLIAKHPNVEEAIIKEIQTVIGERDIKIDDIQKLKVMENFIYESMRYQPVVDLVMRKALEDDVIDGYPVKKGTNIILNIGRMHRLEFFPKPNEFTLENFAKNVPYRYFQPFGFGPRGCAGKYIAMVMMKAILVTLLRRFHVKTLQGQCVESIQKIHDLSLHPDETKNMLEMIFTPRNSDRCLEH
Aryl hydrocarbon receptor (Homo sapiens), sequence (P35869 whole entry, looked up): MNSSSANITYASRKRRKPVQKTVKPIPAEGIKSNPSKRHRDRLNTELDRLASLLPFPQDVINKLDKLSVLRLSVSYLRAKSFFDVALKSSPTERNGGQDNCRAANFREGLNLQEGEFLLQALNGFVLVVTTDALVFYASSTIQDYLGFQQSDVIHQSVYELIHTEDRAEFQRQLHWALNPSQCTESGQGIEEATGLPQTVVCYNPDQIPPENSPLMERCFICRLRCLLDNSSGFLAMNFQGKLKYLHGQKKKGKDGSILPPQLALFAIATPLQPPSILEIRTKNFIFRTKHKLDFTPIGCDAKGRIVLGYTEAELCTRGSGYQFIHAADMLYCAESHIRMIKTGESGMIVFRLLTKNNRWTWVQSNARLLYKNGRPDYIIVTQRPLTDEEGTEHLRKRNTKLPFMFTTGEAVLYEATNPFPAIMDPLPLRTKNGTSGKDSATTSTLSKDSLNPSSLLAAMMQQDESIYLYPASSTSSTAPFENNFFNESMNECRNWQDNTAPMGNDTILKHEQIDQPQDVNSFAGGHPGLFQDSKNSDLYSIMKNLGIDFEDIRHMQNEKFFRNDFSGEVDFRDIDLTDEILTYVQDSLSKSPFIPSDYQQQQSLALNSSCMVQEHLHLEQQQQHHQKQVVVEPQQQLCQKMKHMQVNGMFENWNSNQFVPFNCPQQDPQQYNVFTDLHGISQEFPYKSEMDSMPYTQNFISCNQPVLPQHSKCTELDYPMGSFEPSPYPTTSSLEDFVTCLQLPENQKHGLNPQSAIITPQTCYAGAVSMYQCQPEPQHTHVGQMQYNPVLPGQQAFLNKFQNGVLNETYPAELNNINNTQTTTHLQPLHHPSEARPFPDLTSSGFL
Nuclear receptor subfamily 1 group I member 2 (Rattus norvegicus), sequence (Q9R1A7 whole entry, looked up): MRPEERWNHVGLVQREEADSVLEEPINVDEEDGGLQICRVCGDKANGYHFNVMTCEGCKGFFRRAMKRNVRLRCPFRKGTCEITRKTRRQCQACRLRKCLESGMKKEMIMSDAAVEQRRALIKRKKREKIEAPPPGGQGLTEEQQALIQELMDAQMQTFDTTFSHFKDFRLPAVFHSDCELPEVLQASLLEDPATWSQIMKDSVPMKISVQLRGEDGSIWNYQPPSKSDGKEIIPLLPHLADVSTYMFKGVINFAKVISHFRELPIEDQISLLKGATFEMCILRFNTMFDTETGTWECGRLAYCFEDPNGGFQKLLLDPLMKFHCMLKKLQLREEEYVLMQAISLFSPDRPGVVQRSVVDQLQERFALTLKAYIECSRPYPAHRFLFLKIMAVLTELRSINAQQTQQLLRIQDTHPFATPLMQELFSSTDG
Peroxisome proliferator-activated receptor gamma (Homo sapiens), sequence (P37231 whole entry, looked up): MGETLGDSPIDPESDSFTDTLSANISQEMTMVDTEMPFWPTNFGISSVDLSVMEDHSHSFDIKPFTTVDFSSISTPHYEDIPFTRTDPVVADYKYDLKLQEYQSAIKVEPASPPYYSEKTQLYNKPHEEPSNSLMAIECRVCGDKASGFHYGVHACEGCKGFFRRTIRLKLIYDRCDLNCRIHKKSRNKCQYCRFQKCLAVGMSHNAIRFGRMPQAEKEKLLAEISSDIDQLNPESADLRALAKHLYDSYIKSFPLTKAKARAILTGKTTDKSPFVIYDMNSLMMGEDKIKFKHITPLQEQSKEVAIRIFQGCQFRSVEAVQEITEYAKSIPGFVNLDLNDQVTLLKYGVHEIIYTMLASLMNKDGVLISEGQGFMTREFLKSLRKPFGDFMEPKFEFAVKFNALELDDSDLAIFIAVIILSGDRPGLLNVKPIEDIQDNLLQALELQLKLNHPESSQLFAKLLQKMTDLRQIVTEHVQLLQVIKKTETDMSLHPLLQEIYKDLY
Estrogen receptor (Homo sapiens), sequence (P03372 whole entry, looked up): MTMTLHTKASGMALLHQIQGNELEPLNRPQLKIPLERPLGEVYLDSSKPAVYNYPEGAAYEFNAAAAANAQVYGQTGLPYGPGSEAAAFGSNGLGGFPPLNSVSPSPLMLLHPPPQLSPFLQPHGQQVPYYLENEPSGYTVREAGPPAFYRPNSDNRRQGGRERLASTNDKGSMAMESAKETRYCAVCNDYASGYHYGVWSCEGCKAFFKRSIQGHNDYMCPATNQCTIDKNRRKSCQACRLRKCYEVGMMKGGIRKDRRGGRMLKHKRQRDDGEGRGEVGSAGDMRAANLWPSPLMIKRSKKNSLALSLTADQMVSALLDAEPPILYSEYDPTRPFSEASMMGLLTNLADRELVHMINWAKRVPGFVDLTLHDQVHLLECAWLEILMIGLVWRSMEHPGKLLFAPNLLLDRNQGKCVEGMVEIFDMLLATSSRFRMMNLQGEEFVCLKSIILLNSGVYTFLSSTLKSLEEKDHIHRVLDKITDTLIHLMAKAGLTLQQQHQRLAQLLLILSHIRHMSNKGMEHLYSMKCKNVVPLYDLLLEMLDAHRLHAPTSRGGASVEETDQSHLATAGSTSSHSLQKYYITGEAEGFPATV

| Structure (SMILES) | Potency [1] | Potency [2] | Potency [3] | Potency [4] | Potency [5] | Potency [6] | Potency [7] | Potency [8] | Potency [9] | Potency [10] | Potency [11] | Potency [12] | Potency [13] | max activation [14] [%] | Potency [15] | Potency [16] | Potency [17] | Potency [18] | Potency [14] |
| --- | --- | --- | --- | --- | --- | --- | --- | --- | --- | --- | --- | --- | --- | --- | --- | --- | --- | --- | --- |
| NCCCC[C@H](N)C(=O)O | inactive | inactive | inactive | inactive | inactive | inactive | inactive | inactive | inactive | inactive | inactive | inactive | inactive | -0.992 | inactive | inactive | – | – | – |
| COc1ccc(C[C@@H](C)NC[C@H](O)c2ccc(O)c(NC=O)c2)cc1 | inactive | inactive | – | inactive | inactive | inactive | inactive | – | inactive | inactive | inactive | inactive | inactive | -1.9 | inactive | inactive | inactive | – | – |
| CC[C@@H](C)CCCCC(=O)N[C@H](CCN)C(=O)N[C@@H](C(=O)N[C@H](CCN)C(=O)N[C@@H]1CCNC(=O)C([C@@H](C)O)NC(=O)[C@@H](CCN)NC(=O)[C@@H](CCN)NC(=O)[C@@H](CC(C)C)NC(=O)[C@@H](Cc2ccccc2)NC(=O)[C@@H](CCN)NC1=O)[C@@H](C)O (stereo partly drawn) (X3-[dDab][d(aThr)][dDab][dDab][dDab][dF][dL][dDab][dDab][ξThr(3R)]; lactam 4-C) | inactive | – | inactive | – | – | – | inactive | inactive | inactive | inactive | inactive | inactive | inactive | -6 | inactive | inactive | inactive | – | – |
| C=C1CC[C@@H]2[C@](C)(CO)[C@H](O)CC[C@@]2(C)[C@@H]1C/C=C1/C(=O)OC[C@H]1O | 21.1 µM (active) | inactive | inactive | inactive | inactive | – | inactive | inactive | – | inactive | – | – | inactive | -5.66 | inactive | inactive | – | 23.7 µM (active) | – |
| CC(C)=CCC/C(C)=C/C=C/C(C)=C/C=C/C(C)=C/C=C/C=C(C)/C=C/C=C(C)/C=C/C=C(\C)CCC=C(C)C | inactive | inactive | inactive | 7.56 µM [inconclusive] (active) | 6.68 µM (active) | inactive | inactive | inactive | inactive | inactive | inactive | – | inactive | 2.83 | inactive | inactive | inactive | – | – |
| CC1=C(/C=C/C(C)=C/C=C/C(C)=C/C(=O)Oc2c(C)c(C)c3c(c2C)CC[C@@](C)(CCC[C@H](C)CCC[C@H](C)CCCC(C)C)O3)C(C)(C)CCC1 | inactive | inactive | inactive | inactive | inactive | 7.5 µM (active) | inactive | – | inactive | inactive | inactive | inactive | inactive | -1.27 | inactive | inactive | – | inactive | – |
| C=C1CC[C@H](O)CC1=C/C=C1\CCC[C@]2(C)[C@@H]([C@H](C)CCCC(C)(C)O)CC[C@@H]12 | 11.9 µM (active) | – | 23.9 µM (active) | inactive | – | – | inactive | inactive | inactive | – | inactive | – | inactive | -20.1 | inactive | inactive | – | 6.68 µM (active) | – |
| CN(C)C(=O)CCSC(SCCC(=O)O)c1cccc(/C=C/c2ccc3ccc(Cl)cc3n2)c1 (stereo unspecified) | 29.8 µM (active) | 7.56 µM [inconclusive] (active) | inactive | inactive | 2.37 µM (active) | – | inactive | inactive | – | 1.88 µM (active) | – | – | inactive | – | inactive | 8.91 µM (active) | – | 26.6 µM (active) | 4.47 µM (active) |
| COc1ccccc1N1CCN(CCCC(=O)c2ccc(F)cc2)CC1 | inactive | – | inactive | – | – | – | – | inactive | inactive | 10.6 µM (active) | inactive | inactive | inactive | 8.11 | 6.31 µM (active) | 7.94 µM (active) | inactive | inactive | – |
| CCN(CC)CCC(=O)N1c2ccccc2Sc2ccc(Cl)cc21 | 23.7 µM (active) | inactive | inactive | inactive | – | – | – | inactive | inactive | inactive | – | inactive | inactive | 3.32 | 14.1 µM (active) | 14.1 µM (active) | – | 26.6 µM (active) | – |
| O=C(O)C1CCCN1 (stereo unspecified) | inactive | – | – | – | – | – | inactive | inactive | inactive | inactive | inactive | – | inactive | -0.193 | inactive | inactive | inactive | inactive | – |
| Clc1cc(Cl)c(OCC#CI)cc1Cl | 7.5 µM (active) | inactive | inactive | inactive | – | 33.5 µM (active) | inactive | 16.8 µM (active) | 21.1 µM (active) | inactive | – | – | inactive | -1.32 | inactive | inactive | – | 6.68 µM (active) | – |
| O=[N+]([O-])c1c(Cl)cccc1-c1c[nH]cc1Cl | 29.8 µM (active) | – | – | 4.77 µM [inconclusive] (active) | – | – | – | – | – | – | – | – | inactive | 9.62 | 11.2 µM (active) | 14.1 µM (active) | – | 26.6 µM (active) | – |
| COc1cc(-c2ccc(-[n+]3nc(-c4ccccc4)nn3-c3ccc([N+](=O)[O-])cc3)c(OC)c2)ccc1-[n+]1nc(-c2ccccc2)nn1-c1ccc([N+](=O)[O-])cc1 | 26.6 µM (active) | – | 4.25 µM (active) | – | – | – | – | 26.6 µM (active) | 29.8 µM (active) | – | 26.6 µM (active) | – | inactive | -16 | inactive | inactive | – | 29.8 µM (active) | – |
| COc1cc(C)c(/C=C/C(C)=C/C=C/C(C)=C/C(=O)O)c(C)c1C | inactive | – | inactive | 4.25 µM [inconclusive] (active) | – | 0.473 µM (active) | inactive | – | inactive | inactive | inactive | – | inactive | -4.44 | inactive | inactive | 5.96 µM (active) | – | – |
